# Most compounds without a hit are left out; they make up all but 3.8% or so of the library.
# A549 viability – A549 cytotoxicity, counter-screen for Nrf2 inhibitors; AID 504648; A549 ARE-Fluc cells, CellTiter-Fluor viability, 18-24 h; Potency, µM (highest dose often 46 µM), hits mostly inhibitors; actives 0.16% (n = 390,000)
#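 Cytotoxicity counterscreen: CellTiter-Fluor fluorescence was measured in A549 ARE_Fluc cells after 18-24 h of compound exposure in a concentration series. The subsequent BugLite luminescent read reports ARE-luciferase activity.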
# Nrf2 block – Nrf2 pathway inhibition; actives 2.1% (n = 360,000); AID 504444; A549 ARE-Fluc reporter, luciferase luminescence, 18-24 h; Potency, µM (top dose mostly 46 µM), usual class: inhibitors; note: nearly all actives have a fitted effect of over 60% in size
#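 A549 ARE_Fluc cells, 5000/well, 5% FBS OPTI-MEM; compounds in dose-response, 18-24 h at 37 °C/5% CO2; CellTiter-Fluor viability read (Ex 405/Em 525), then BugLite luciferase luminescence = Nrf2 activity.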
# Nrf2 activator – activates Nrf2 signaling; AREc32 ARE-luciferase reporter (MCF7-derived line), luminescence, 24 h; Potency, µM (titrated, usually from 46.1 µM), hits mostly activators; actives 0.31% (n = 410,000); note: nearly all actives have a fitted effect of over 65% in size
#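 Luminescent ARE reporter assay in AREc32_Fluc cells: overnight plating at 37 deg C, 24 hr compound incubation, Steady-Glo added, 30 min RT before reading.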
# mIDH1 inhibitor – human IDH1 R132H inhibition; IDH1-R132H enzyme, NADPH consumption, diaphorase/resazurin fluorescence; Potency, µM (highest dose often 76.6 µM), most hits filed as inhibitors; actives 0.093% (n = 390,000); AID 602179; note: nearly all actives have a fitted effect of over 65% in size
#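 IDH1-R132H (0.5 ug/mL) preincubated 30 min with compound, then NADPH (0.016 mM) and alpha-KG (2 mM) added; 80 min at RT, pH 7.5. Remaining NADPH coupled via diaphorase/resazurin to fluorescence (540/590 nm); concentration-response curves normalized to no-enzyme control.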
# ELG1 DNA repair – ELG1-dependent DNA repair inhibition. HEK293T ELG1-luciferase reporter, luminescence, 16 h; DNA damage induced by 5-fluorouridine. Potency, µM (doses to about 46.1 µM), most hits filed as inhibitors. actives 2.3% (n = 330,000). AID 504467; note: nearly all actives have a fitted effect of over 55% in size
#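 Quantitative HTS, concentration-response format. 2,000 cells/well co-treated with 5-fluorouridine and compound, 16 hr in 5% CO2 at 37 °C; ONE-Glo luminescence read after 30 min.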
# ELG1 FLuc counter – luciferase inhibition in cell-free luciferin readout for ELG1 hits. Potency, µM (titrated, usually from 46.1 µM), usual class: inhibitors. shares compounds with ELG1 DNA repair. cell-free firefly luciferase luminescence counter-screen, ViewLux. actives 3% (n = 350)
# ELG1 Luc conf – inhibits ELG1-dependent DNA repair in HEK293T cells, confirmed | shares compounds with ELG1 DNA repair | HEK293T ELG1-luciferase levels, luminescence; cells co-treated with 5-fluorouridine | Potency, µM (highest dose often 46.1 µM), most hits filed as inhibitors | actives 68% (n = 670) | AID 624248; note: nearly all actives have a fitted effect of over 55% in size
# Target sequence (Q96QE3 whole entry, looked up): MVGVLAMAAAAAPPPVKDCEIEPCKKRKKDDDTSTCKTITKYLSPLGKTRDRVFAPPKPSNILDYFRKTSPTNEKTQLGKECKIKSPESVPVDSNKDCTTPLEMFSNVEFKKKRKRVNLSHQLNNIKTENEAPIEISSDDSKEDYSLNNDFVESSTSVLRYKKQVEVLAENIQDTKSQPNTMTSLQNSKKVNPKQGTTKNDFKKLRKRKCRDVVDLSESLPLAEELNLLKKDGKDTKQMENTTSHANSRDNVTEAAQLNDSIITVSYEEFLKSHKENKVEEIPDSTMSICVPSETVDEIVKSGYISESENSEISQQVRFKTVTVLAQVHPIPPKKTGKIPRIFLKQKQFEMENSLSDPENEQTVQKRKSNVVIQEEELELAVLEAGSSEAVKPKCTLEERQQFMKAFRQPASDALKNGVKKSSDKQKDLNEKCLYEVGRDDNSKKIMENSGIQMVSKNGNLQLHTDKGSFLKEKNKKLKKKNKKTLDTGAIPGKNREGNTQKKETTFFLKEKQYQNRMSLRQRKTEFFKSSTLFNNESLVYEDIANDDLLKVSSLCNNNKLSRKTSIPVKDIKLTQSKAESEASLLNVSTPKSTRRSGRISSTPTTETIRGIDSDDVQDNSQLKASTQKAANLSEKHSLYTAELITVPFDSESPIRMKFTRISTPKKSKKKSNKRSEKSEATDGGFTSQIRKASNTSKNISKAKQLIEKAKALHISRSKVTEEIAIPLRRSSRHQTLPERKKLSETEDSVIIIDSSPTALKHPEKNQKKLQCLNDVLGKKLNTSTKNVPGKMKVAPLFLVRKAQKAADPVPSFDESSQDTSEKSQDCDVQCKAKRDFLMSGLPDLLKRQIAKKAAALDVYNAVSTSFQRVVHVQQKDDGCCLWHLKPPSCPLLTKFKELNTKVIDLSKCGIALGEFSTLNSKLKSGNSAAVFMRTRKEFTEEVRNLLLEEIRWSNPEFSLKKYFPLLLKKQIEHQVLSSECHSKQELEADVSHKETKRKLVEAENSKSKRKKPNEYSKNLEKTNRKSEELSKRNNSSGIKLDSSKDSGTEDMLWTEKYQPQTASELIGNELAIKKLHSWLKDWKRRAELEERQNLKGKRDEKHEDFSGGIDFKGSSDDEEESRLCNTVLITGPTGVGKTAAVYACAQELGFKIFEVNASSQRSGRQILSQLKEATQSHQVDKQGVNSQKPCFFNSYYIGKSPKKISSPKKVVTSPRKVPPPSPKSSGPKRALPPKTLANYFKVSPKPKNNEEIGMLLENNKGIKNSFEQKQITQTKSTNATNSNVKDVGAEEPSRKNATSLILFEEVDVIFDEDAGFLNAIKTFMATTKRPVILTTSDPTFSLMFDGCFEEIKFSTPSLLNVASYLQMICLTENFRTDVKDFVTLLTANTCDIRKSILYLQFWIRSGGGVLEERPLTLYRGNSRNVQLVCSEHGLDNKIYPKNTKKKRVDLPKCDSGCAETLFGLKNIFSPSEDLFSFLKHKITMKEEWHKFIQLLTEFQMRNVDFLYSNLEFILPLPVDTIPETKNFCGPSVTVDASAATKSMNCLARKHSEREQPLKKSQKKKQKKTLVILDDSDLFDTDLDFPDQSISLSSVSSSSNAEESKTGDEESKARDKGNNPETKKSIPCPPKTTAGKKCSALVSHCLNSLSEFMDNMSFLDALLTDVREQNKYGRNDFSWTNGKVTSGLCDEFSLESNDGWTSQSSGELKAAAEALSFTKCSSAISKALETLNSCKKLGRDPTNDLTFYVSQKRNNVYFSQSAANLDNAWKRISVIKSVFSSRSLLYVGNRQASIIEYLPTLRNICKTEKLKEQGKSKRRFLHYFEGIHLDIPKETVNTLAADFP
# ELG1 MMS Luc – MMS-stimulated human ELG1 repair inhibition, confirmed. shares compounds with ELG1 DNA repair. HEK293T luciferase-tagged ELG1 level, MMS stimulated. Potency, µM (titrated, usually from 46.1 µM), most hits filed as inhibitors. actives 53% (n = 670). AID 624249; note: nearly all actives have a fitted effect of over 60% in size
# ELG1 5-FU – confirmation of ELG1 repair inhibitors: viability with 5FU; cell viability with 5-FU, ELG1-dependent repair; shares compounds with ELG1 DNA repair; Potency, µM (titrated, usually from 46.1 µM), hits mostly cytotoxic; 670 tested, under 10 active;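 note: ELG1-luc HEK293T cells cotreated with 5-fluorouridine at 10 µM final; viability measured 16 h after compound addition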
# ELG1 MMS cell – confirmation of ELG1 repair inhibitors: viability with MMS; Cell viability with MMS, ELG1-dependent DNA repair; shares compounds with ELG1 DNA repair; AID 624251; actives 33% (n = 670); Potency, µM (titrated, usually from 46.1 µM), most hits filed as cytotoxic;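 note: ELG1-luc HEK293T cells co-treated with 10 µM MMS; viability read 16 h after compound addition; nearly all actives have a fitted effect of over 60% in size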
# Cell viab unstim – counter-screen for ELG1 repair inhibitors: unstimulated cell viability; shares compounds with ELG1 DNA repair; cell viability counter-screen, unstimulated, luminescence; Potency, µM (titrated, usually from 45.9 µM), usual class: cytotoxic; actives 8% (n = 900);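 note: compound exposure lasted 16 hours before reading; nearly all actives have a fitted effect of over 55% in size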
# FLuc biochem – counter-screen for ELG1 repair inhibitors: firefly luciferase inhibition | shares compounds with ELG1 DNA repair | purified firefly luciferase, luminescence counter-screen | Potency, µM (highest dose often 57.5 µM), actives largely listed as inhibitors | actives 10% (n = 350) | AID 624253
# A number is an active result; . = inactive; ? = inconclusive; / = no result given. Calls come from the whole dose curve; as a rule, active = well fitted curve in the direction sought with a large enough effect; inconclusive = small, poorly fitted or top-dose-only effect, or another doubt; inactive = no such curve, though single readings can be large; an effect the other way counts as inactive or inconclusive.
SMILES,A549 viability,Nrf2 block,Nrf2 activator,mIDH1 inhibitor,ELG1 DNA repair,ELG1 FLuc counter,ELG1 Luc conf,ELG1 MMS Luc,ELG1 5-FU,ELG1 MMS cell,Cell viab unstim,FLuc biochem
CCOc1ccc(CNC(=O)c2c(C)nn(-c3ccc(F)cc3)c2-n2cccc2)cc1,.,?,.,.,/,/,/,/,/,/,/,/
O=C(Nc1nc(-c2ccccn2)cs1)c1ccc(S(=O)(=O)N2CCCCC2)cc1,/,/,/,/,0.651µM,?,36.3µM,25.7µM,.,36.3µM,?,.
O=C(Nc1cccc(/C=C/c2ccccn2)c1)c1ccc(-n2cncn2)cc1,.,.,?,.,3.26µM,/,12.5µM,?,.,?,?,/
COc1ccc(-c2nnc3ccc(SCC(=O)Nc4nc5ccc(C)cc5s4)nn23)cc1OC,.,.,.,.,?,.,0.315µM,.,?,.,28.1µM,.
COCCNC(=O)c1cn(C)c2ccc(S(=O)(=O)N3CCCCC3)cc2c1=O,.,.,.,.,2.91µM,/,?,?,.,.,?,/
Cc1csc(SCC(=O)Nc2cccc3nsnc23)n1,.,?,.,.,2.59µM,/,2.81µM,?,.,.,.,/
Cc1cccc(Cn2cc(SCC(=O)Nc3nccs3)c3ccccc32)c1,.,.,.,.,?,.,/,/,/,/,.,2.9µM
c1ccc(SCc2cn(C[C@H]3CC[C@@H]([C@@H]4CC[C@H](Cn5cc(CSc6ccccc6)nn5)O4)O3)nn2)cc1,.,.,.,.,2.06µM,/,28.1µM,28.1µM,?,.,.,/
Cc1ccc(S(=O)(=O)N2CCN(c3nc(C)nc4sc(C)c(C)c34)CC2)cc1,/,/,/,/,.,/,/,/,/,/,/,/
CCCS(=O)(=O)N1CCN(CCN2C(=O)c3cccc4cccc(c34)C2=O)CC1,.,?,.,.,?,/,/,/,/,/,/,/
O=C(c1ccc(COc2ccccc2Br)o1)N1CCN(c2ccccn2)CC1,.,?,.,.,.,/,/,/,/,/,/,/
CC1(C)CC(=O)C=C(N2CCN(C3=CC(=O)CC(C)(C)C3)CC2)C1,/,/,/,/,.,/,/,/,/,/,/,/
Cc1ccc(SCC(c2ccccc2)N2CCN(C)CCC2=O)cc1 (stereo not drawn),.,?,/,/,/,/,/,/,/,/,/,/
Cc1ccc(Cn2c(SCc3ccc(C(=O)N4CCCCC4)cc3)nc3ccncc32)cc1,.,?,.,.,/,/,/,/,/,/,/,/
